Out of some 320,000 compounds screened, about 22,000 (6.9%) were called active. Inconclusive results (about 27%) are left out. The call rests on the fitted dose curve; in most records, active means well fitted inhibition curve with a large enough effect; inconclusive means small, poorly fitted or top-dose-only effect, or another doubt; inactive means no such curve, though single readings can be large or run the other way. Shown is part of a subset that was picked to be rich in actives.
On the % scale 0 is the no-effect control and ±100 the full control effect; potency means the concentration at half of the fitted maximal effect.

The test in a line: Primary qHTS for delayed death inhibitors of the malarial parasite plastid, 96 hour incubation. To be noted: P. falciparum luciferase reporter growth; series mostly up to 28.7 µM; activity change, negative = inhibition: at the top concentration. The gist of the method: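 Infected RBCs, 2% Hct / 0.05% parasitemia final; luciferase-reporter P. falciparum; cpd 96 h, 37 C, 5% CO2; luciferase detection reagent; luminescence.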
For orientation: qHTS replaces the single test concentration by a dilution series.
For `COc1ccc(C)cc1Nc1nc(-c2c(C)[nH]c3ccccc23)cs1`, the “activity change, negative = inhibition” value was 0% (inactive).

As for `CCn1c(SCC(=O)N/N=C/c2ccccc2OCC(=O)O)nnc1-c1ccc(C(C)(C)C)cc1`, the “activity change, negative = inhibition” value was 2.33% (inactive).

In the case of `COc1ccccc1CCC(=O)OCC(=O)N1CCN(S(=O)(=O)c2ccc(C)cc2C)CC1`, the “activity change, negative = inhibition” value was 3.54% (inactive).

Consider `CC1(C(=O)O)CCC(C(=O)Nc2ccc(Cl)c(Cl)c2)C1(C)C` (stereo unspecified), for which the Potency is 10.4 µM (active).

As for `CCN1C(=O)/C(=c2\s/c(=C3\Sc4ccccc4N3C)c(=O)n2C)N(C)C1=S`, the “activity change, negative = inhibition” value was 6.98% (inactive).

Take `O=C(Nc1ccc(F)cc1)N1CCCC(c2nc3c(nnn3Cc3ccccc3Cl)c(=O)[nH]2)C1` (stereo unspecified): the “activity change, negative = inhibition” value is 16.6% (inactive).

For the compound `CCn1c(SCC(=O)NCC2CCCO2)nc2ccccc21` (stereo unspecified), the “activity change, negative = inhibition” value was -7.07% (inactive).

In the case of `CC(Cc1cccs1)NCc1ccc(Cl)cc1` (stereo unspecified), the “activity change, negative = inhibition” value was 54.2% (inactive).

For the compound `O=C(NCc1ccco1)/C(=C/c1ccco1)NC(=O)c1ccccc1`, the “activity change, negative = inhibition” value was -11.6% (inactive).

`Cc1ccc(S(=O)(=O)c2c[nH]c3ccc(Cl)cc3c2=O)cc1`: the “activity change, negative = inhibition” value is 32.9% (inactive).

With `CCCCCNC(=O)c1cccnc1SCC(=O)Nc1ccccc1OC`, the “activity change, negative = inhibition” value was 60.2% (inactive).

Turning to `COc1cccc(CN2CCN(Cc3ccc4cccc(F)c4n3)CC2CCO)c1` (stereo unspecified), the “activity change, negative = inhibition” value was 24.6% (inactive).

On to `CN(C)c1ccc(CNC(=O)CN2C(=O)COc3ccc(S(=O)(=O)N4CCCC4)cc32)cc1`, for which the “activity change, negative = inhibition” value was 12.7% (inactive).

On to `Cc1ccc(OCC(=O)Nc2ccc(N3CCN(C(=O)c4ccco4)CC3)cc2)c(C)c1`, for which the “activity change, negative = inhibition” value is 124% (inactive).

`CCn1c(SCC(=O)Nc2sc(C)c(C)c2C#N)nnc1C1CC1`: the “activity change, negative = inhibition” value was 4.09% (inactive).

As to `O=C(CCC1CCCCC1)Nc1cc(C(F)(F)F)ccc1N1CCOCC1`, the Potency is 13.1 µM (active).

Consider `COc1ccc(-n2nc(C(=O)NCC(=O)Nc3cccc(C)n3)c3ccccc3c2=O)cc1`, for which the “activity change, negative = inhibition” value is 19.7% (inactive).

Consider `Cc1cccc(C(=O)NC(=S)N(C)C2CCCCC2)c1`, for which the “activity change, negative = inhibition” value was -85.4% (inactive).

With `Cc1ccc(C)c(NC(=O)C(c2ccccc2)N2CCN(CC(=O)NC3CC3)CC2)c1` (stereo unspecified), the Potency is 14.7 µM (active).

`O=C(NCCCN1CCCC1=O)c1ccc(S(=O)(=O)Nc2ccccc2)cc1`: the “activity change, negative = inhibition” value was 3.54% (inactive).

As to `C[C@H](NC(=O)[C@@H]1Cc2ccccc2CN1C(=O)OC(C)(C)C)C(=O)NC1CCCC1`, the “activity change, negative = inhibition” value was -19.6% (inactive).

Regarding `COc1cccc(C(=O)n2ccc(-c3cccs3)n2)c1`, the “activity change, negative = inhibition” value was 0% (inactive).

On to `COc1ccc(Nc2ncnc3ccc(Br)cc23)c(OC)c1`, for which the “activity change, negative = inhibition” value was 1.32% (inactive).

`NS(=O)(=O)c1ccc(CCNc2nc(C(F)(F)F)nc3ccccc23)cc1`: the “activity change, negative = inhibition” value was 2.6% (inactive).

Take `CCCCCN(C(=O)CCC(=O)OCC(=O)NC1CCC(C)CC1)c1c(N)n(CCCC)c(=O)[nH]c1=O` (stereo unspecified): the Potency is 14.7 µM (active).

For the compound `CCN(CC)S(=O)(=O)c1ccc(N2CC(C(=O)NCc3cccnc3)CC2=O)cc1` (stereo unspecified), the “activity change, negative = inhibition” value was -27.6% (inactive).

Take `COc1ccc(C(=O)N(Cc2ccccc2)c2ccc(C)cc2)cc1S(=O)(=O)N1CCOCC1`: the “activity change, negative = inhibition” value was -68.2% (inactive).

As to `COCCn1c(N)c(NCc2ccccc2)c(=O)[nH]c1=O`, the “activity change, negative = inhibition” value was 6.25% (inactive).

Turning to `O=C(CNC(=O)c1cccnc1)N/N=C/c1cc(Br)c(O)c(Br)c1`, the “activity change, negative = inhibition” value was 45% (inactive).

Take `O=C(NCc1ccccc1Cl)NC(=O)c1csc([N+](=O)[O-])c1`: the “activity change, negative = inhibition” value is 10.9% (inactive).

With `Cn1c(=O)[nH]c(=O)c2c1nc(N1CCCCCC1)n2CC(=O)c1ccccc1`, the “activity change, negative = inhibition” value is -12.3% (inactive).

For `O=C(CS(=O)(=O)c1ccccc1)Nc1ccc(S(=O)(=O)Nc2ccccn2)cc1`, the “activity change, negative = inhibition” value was 14.6% (inactive).

In the case of `CC(C)(C)c1cc(C(=O)N/N=C/c2ccc([N+](=O)[O-])s2)n[nH]1`, the Potency was 1.65 µM (active).

Turning to `O=C(C1CCN(Cc2ccc(Cl)cc2)CC1)N1CCN(Cc2ccc3c(c2)OCO3)CC1`, the “activity change, negative = inhibition” value was 4.83% (inactive).

Consider `CC(CC(=O)Nc1ccc(F)cc1F)S(=O)(=O)c1ccc2c(c1)NC(=O)CO2` (stereo unspecified), for which the Potency is 6.57 µM (active).

Regarding `C=CCC1=C/C(=C\c2c(N)n3nc(CC(=O)N4CCOCC4)sc3nc2=O)C=C(OC)C1=O`, the “activity change, negative = inhibition” value is -14.7% (inactive).

As to `COc1cc(OC)cc(-c2c(-c3cccs3)c3cc(-c4ccc(OC)cc4F)ccc3n2C)c1`, the Potency was 5.86 µM (active).

As for `Clc1nc(NC2CCCC2)nc(N2CCOCC2)n1`, the Potency was 11.7 µM (active).

Regarding `Cc1c2cnn(CC(=O)NCCCN3CC(C)CC(C)C3)c(=O)c2c(C)n1Cc1ccc(Cl)cc1` (stereo unspecified), the “activity change, negative = inhibition” value was 3.52% (inactive).

`COc1cc(OC)cc(/C(N)=N/O)c1`: the “activity change, negative = inhibition” value is 110% (inactive).

As for `CCCOc1cccc(C(=O)Nc2ccccc2C(=O)N2CCN(C)CC2)c1`, the “activity change, negative = inhibition” value is -9.04% (inactive).

With `CC(C)CC(=O)Nc1nnc(S(=O)(=O)N(C)c2ccc(Cl)cc2)s1`, the “activity change, negative = inhibition” value was 0% (inactive).

As to `O=C(/C=C/c1ccccc1[N+](=O)[O-])NCC1CCCO1` (stereo unspecified), the “activity change, negative = inhibition” value is 0% (inactive).

`Cc1n[nH]c(=O)c2c(NC(=O)COC(=O)c3ncc(Cl)c(Cl)c3Cl)oc(C)c12`: the “activity change, negative = inhibition” value was 22% (inactive).

Regarding `COc1ccc(NC(=O)CSc2nc(SC)ns2)c(OC)c1`, the “activity change, negative = inhibition” value is 4.59% (inactive).

In the case of `N/C(=N\S(=O)(=O)c1ccc(Cl)cc1)N1CCOCC1`, the “activity change, negative = inhibition” value is -3.64% (inactive).

On to `COc1cccc2cc(-c3cc(=O)oc4cc(C)c(O)cc34)oc12`, for which the Potency is 13.1 µM (active).

With `NC(=O)C1CCN(C(=O)CC2C(=O)NCCN2Cc2cccc(Oc3ccccc3)c2)CC1` (stereo unspecified), the “activity change, negative = inhibition” value was 2.05% (inactive).

Turning to `CC1(C(=O)NCCc2c[nH]c3ccccc23)C=CC2(CCCCC2)N1C(=O)c1ccccc1` (stereo unspecified), the Potency was 11.7 µM (active).

Consider `CCc1ccccc1NC(=O)Cc1cn(C)c2ccccc12`, for which the Potency is 13.1 µM (active).

Turning to `Cc1cccc(C)c1OC(=O)CSc1nnc(-c2ccccc2)o1`, the “activity change, negative = inhibition” value was -10.3% (inactive).

Regarding `CCCCC(CC)CNCc1cccn1CCN1CCOCC1` (stereo unspecified), the Potency is 11.7 µM (active).

In the case of `CN(C(=O)COC(=O)Cn1cnc2c1c(=O)n(C)c(=O)n2C)C1(C#N)CCCCC1`, the “activity change, negative = inhibition” value is 14.8% (inactive).

Regarding `O=C(C1CCN(C2CCN(Cc3ccc4cc(F)ccc4n3)CC2)CC1)N1CCCC1`, the “activity change, negative = inhibition” value is 16% (inactive).

With `CC(C)CN(CC(C)C)C(=O)CN1c2cccc3cccc(c23)S1(=O)=O`, the “activity change, negative = inhibition” value is -0.0528% (inactive).

Regarding `CC(C)(C)NC(=O)NC(=O)CN1CCC(Cc2ccccc2)CC1`, the “activity change, negative = inhibition” value is -37.5% (inactive).

Take `CCc1ccc(N(CC(=O)NCc2cccnc2)S(=O)(=O)c2ccccc2)cc1`: the “activity change, negative = inhibition” value is 38.2% (inactive).

Turning to `COc1ccc(/C=C/C(=O)Nc2ccc(C)cc2)cc1S(=O)(=O)N1CCOCC1`, the Potency was 11.7 µM (active).

On to `CN1CCN(c2ncc3c(n2)CC(c2ccccc2F)CC3=O)CC1` (stereo unspecified), for which the “activity change, negative = inhibition” value is 40.8% (inactive).

With `CC(=O)Nc1ccc(NC(=O)C2CCCN2S(=O)(=O)c2cccc(C(F)(F)F)c2)cc1` (stereo unspecified), the “activity change, negative = inhibition” value is 6.66% (inactive).

Turning to `CCOc1ccccc1OCCCNCc1ccccc1`, the “activity change, negative = inhibition” value is 28.2% (inactive).

Turning to `Cc1ccc(C)c(NS(=O)(=O)c2ccc(OCC(=O)NCc3cccnc3)cc2)c1`, the “activity change, negative = inhibition” value was 5.79% (inactive).

Consider `CN(C(=O)c1ccccc1)c1nccnc1C#N`, for which the “activity change, negative = inhibition” value was -10% (inactive).

Consider `O=C(CSc1ccc(-c2ccccc2)nn1)NCC1CCCO1` (stereo unspecified), for which the “activity change, negative = inhibition” value was 30.6% (inactive).

Turning to `CCCCc1ccc(NC(=O)NCc2cccnc2)cc1`, the “activity change, negative = inhibition” value was 11.3% (inactive).

For the compound `COc1ccc(CCNc2nc3ccc(C)cc3n3cnnc23)cc1OC`, the “activity change, negative = inhibition” value was 20.1% (inactive).

Values taken from PubChem BioAssay AID504834 (National Center for Advancing Translational Sciences (NCATS), 2011).
